Source: the supplement of paper PMC6555819

How the values were obtained:
Test in all cases: PBM binding z-score (relative to random genomic background probes); higher = stronger binding; sequences stand for … in GC…GCGATTGACAGCGTAGAATGAAGG
[1] = tested on: FXR:RXRa (NR concentration 270 nM, RXRa partner concentration 90 nM)
Summary of the method: (§1)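 Custom Agilent 4×180K protein-binding microarrays carried double-stranded probes. Their 34-nt variable regions held direct-repeat seeds, single-nucleotide variants, half-site ablations and random human genomic background sequences. Arrays were incubated 1 h with ligand-free nuclear receptor dimers in PBS pH 7.4, 2% milk, 0.02% Triton X-100, 1 mM DTT, 0.2 mg/mL BSA and 0.4 mg/ml salmon testes DNA. Antibodies against each partner (one per run) detected binding, and scanned fluorescence was regression-normalized. Binding z-scores use random background probes as reference.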

[2] = tested on: LXRa:RXRa (NR concentration 270 nM, RXRa partner concentration 90 nM)
Summary of the method: as §1

[3] = tested on: LXRa homodimer (NR concentration 270 nM)
Summary of the method: as §1

[4] = tested on: LXRb:RXRa (NR concentration 270 nM, RXRa partner concentration 90 nM)
Summary of the method: as §1

[5] = tested on: LXRb homodimer (NR concentration 270 nM)
Summary of the method: as §1

[6] = tested on: PPARa:RXRa (NR concentration 270 nM, RXRa partner concentration 90 nM)
Summary of the method: as §1

[7] = tested on: PPARg:RXRa (NR concentration 180 nM, RXRa partner concentration 90 nM)
Summary of the method: as §1

[8] = tested on: PPARg:RXRa 270nM:90nM, anti-RXR (NR concentration 270 nM, RXRa partner concentration 90 nM)
Summary of the method: as §1

[9] = tested on: PPARg:RXRa 30nM:10nM, anti-RXR (NR concentration 30 nM, RXRa partner concentration 10 nM)
Summary of the method: as §1

[10] = tested on: PPARg:RXRa 90nM:30nM, anti-RXR (NR concentration 90 nM, RXRa partner concentration 30 nM)
Summary of the method: as §1

[11] = tested on: PPARg:RXRa DBDmut IVT, anti-RXR (DBD mutation: RXRa K156A/R161A, NR concentration 270 nM, RXRa partner concentration 90 nM)
Summary of the method: as §1

[12] = tested on: PPARg:RXRa IVT, anti-PPARg (NR concentration 270 nM, RXRa partner concentration 90 nM)
Summary of the method: as §1

[13] = tested on: PPARg DBDmut:RXRa IVT, anti-PPARg (DBD mutation: PPARg1 K132A/R137A, NR concentration 270 nM, RXRa partner concentration 90 nM)
Summary of the method: as §1

[14] = tested on: PPARg DBDmut IVT, anti-PPARg (DBD mutation: PPARg1 K132A/R137A, NR concentration 270 nM)
Summary of the method: as §1

[15] = tested on: PPARg homodimer (NR concentration 180 nM)
Summary of the method: as §1

[16] = tested on: PXR:RXRa (NR concentration 270 nM, RXRa partner concentration 90 nM)
Summary of the method: as §1

[17] = tested on: PXR homodimer (NR concentration 270 nM)
Summary of the method: as §1

[18] = tested on: RARa:RXR (NR concentration 270 nM, RXRa partner concentration 90 nM)
Summary of the method: as §1

[19] = tested on: RARa homodimer (NR concentration 270 nM)
Summary of the method: as §1

[20] = tested on: RARb:RXRa (NR concentration 270 nM, RXRa partner concentration 90 nM)
Summary of the method: as §1

Sequence	PBM binding z-score [1]	PBM binding z-score [2]	PBM binding z-score [3]	PBM binding z-score [4]	PBM binding z-score [5]	PBM binding z-score [6]	PBM binding z-score [7]	PBM binding z-score [8]	PBM binding z-score [9]	PBM binding z-score [10]	PBM binding z-score [11]	PBM binding z-score [12]	PBM binding z-score [13]	PBM binding z-score [14]	PBM binding z-score [15]	PBM binding z-score [16]	PBM binding z-score [17]	PBM binding z-score [18]	PBM binding z-score [19]	PBM binding z-score [20]
TCTTGTAGATCAACAGGATGTTAAGAAAGATCGA	0.365	0.173	-0.3	0.12	-0.659	0.612	0.227	1.3	2.66	1.97	1.7	0.652	0.783	1.26	-0.565	0.147	-0.381	0.44	0.0345	-0.191
CCTACTGGGCCAAGGTCACTGATCAGTCAAAGCA	3.03	2.64	0.281	2.79	-0.518	4.1	4.17	4.62	2.22	3.93	4.22	4.98	-0.183	-0.598	2.26	3.02	0.241	3.49	0.0362	3.73
TCTTGTAGATCAACAGGAGGTTAAGATAGATCGA	0.606	1.82	0.251	0.87	-0.281	1.34	0.413	1.07	2.4	1.53	1.53	1.03	0.933	1.02	0.31	0.729	-0.114	1.05	0.362	0.506
CCGATTAGTTGACCATAAGGGCAACCGAAGCTCG	0.669	0.102	-0.113	0.217	-0.191	0.52	0.357	0.312	-0.22	0.0545	0.626	0.151	0.0233	-0.144	0.907	0.523	0.00458	0.703	0.65	1.46
ATCTTTAGGTAAGACTCAGTTCAGTGAAGAACGC	0.459	0.502	0.392	0.259	0.931	0.478	0.122	0.267	0.146	0.0526	0.866	0.683	1.19	0.877	0.751	1.35	1.56	0.837	1.14	0.585
ATACCAAGGTGATCGTGAGGGCGTTGATACTAAC	0.788	0.233	-0.00704	0.447	-0.219	0.489	0.369	-0.183	-0.112	-0.238	0.642	0.871	0.129	1.25	0.383	1.29	0.775	0.85	0.505	0.796
CCTAGCAGGCCAGCGTCACTCAAGCATTTCGCTT	-0.634	-0.323	-0.436	-0.45	-0.612	-0.652	-0.466	-1.02	-1.25	-0.939	0.696	-0.171	-1.15	-1.61	-0.299	-0.806	-0.554	-0.721	-0.187	-0.122
TGTACAGGGTCAAAGGCCAGAGTACGAATGTCGA	7.25	4.91	-0.0298	4.39	0.326	6.34	8.21	7.42	5.22	7.52	2.29	5.22	1.24	1.55	1.87	4.52	-0.0944	6.38	0.38	4.42
GCTGGTAGATCAAGGTTAAGAAAGACTAAGCTAA	0.17	0.885	-0.138	0.378	-0.528	1.12	0.134	1.18	-0.00579	1	-0.391	0.232	-0.0433	-0.0207	-0.421	0.348	-0.246	0.69	0.451	0.949
CCTATTAGTTGACCATAAGGGCAACCAAAGCTCG	1.06	0.507	0.675	0.965	0.552	0.948	0.604	0.461	0.262	0.51	0.357	0.63	0.3	0.552	1.72	1.18	1	1.47	2.44	1.62
CAAACTAGGTCAAGAGGACAAAGTCCGCTTCCCG	3.92	2.83	1.1	1.67	0.143	4.69	7.86	6.69	4.57	6.62	8.17	8.27	2.16	2.91	1.84	1.37	0.291	2.12	0.947	4.37
CCGACTGGGGCAAGGCTACCATAACGCACAGCCA	-0.0743	-0.335	-0.467	-0.273	-1.05	-0.00984	1.08	0.83	-0.201	0.0921	2.56	2.89	-0.229	-0.37	-0.287	-0.481	-0.488	-0.164	-0.086	0.763
TCAGATAGGTAAAAGGTGAAAGTCGGTGTGGTAA	2.12	1.87	0.408	2.01	0.00585	4.67	6.03	6.8	6.55	7.29	3.61	3.39	0.424	0.558	1.78	1.84	0.95	2.63	1.51	2.02
CGTCCCAGGTCAAAGGTCAGTGAAGAGATGACGG	7.79	6.36	2.98	6.02	0.888	7.24	10.8	9.06	8.62	9.26	2.95	5.97	0.207	0.538	3.77	6.8	1.05	8.49	1.64	5.7
ATCGTAAGGTCGAAGGTGAGTATACCCACCCGAA	2.6	1.9	-0.314	1.71	0.36	3.41	3.62	3.7	1.42	3.36	-0.143	1.54	1.22	-0.311	1.79	1.87	-0.0484	3.33	0.0373	2.74
CCTGCTAGGTCATGGTCATCTAATCTACAGTATG	3.56	2.73	0.055	1.89	-0.408	3.6	2.73	3.03	0.662	1.85	4.28	3.88	0.258	0.159	1.51	1.53	-0.321	2.23	0.16	3.76
CGAACGAGTGCATGAGTTGATAGCAAATGCCGAT	-0.259	-0.143	-0.369	-0.0215	-0.861	0.127	0.68	0.262	-0.00177	-0.142	-0.266	-0.442	-0.401	0.0555	-0.0589	0.62	0.717	0.133	-0.713	0.209
TAGCCTAGGTCATTCAGGGTCCAGTATAGAAAGC	4.67	4.27	0.918	3.01	0.48	3.74	1.99	2.11	0.487	1.23	1.57	2.74	0.533	0.0908	1.38	3.27	0.324	2.84	-0.0201	3.77
CCTACTCGGCCAAAGGTCATTGATTCCAATGCTC	4.86	5.54	4.99	5.12	1.98	6.14	10.1	9.26	8.85	9.61	3.3	5.09	0.222	-0.127	3.85	5.38	2.54	5.95	1.19	4.56
GCTGCTAGGTCAGGTTGGCCAGCTAACGGGTACG	1.01	0.472	-0.875	0.118	-0.715	1.32	0.322	0.756	-0.322	0.219	2.74	2.24	-0.719	-0.956	0.0382	-0.079	-0.624	0.336	-0.755	3.1
ATATGAAGGTTAAGGGTCATTCAGGTTGGTTCGC	5.91	5.46	3.32	4.85	1.14	5.8	8.33	7.73	5.9	8	2.29	4.44	1.32	1.46	3.39	5.84	2.27	6.97	1.13	4.19
TATAGAGGGTCAAAGGCCAGAGTACGAATGTCGA	6.65	4.84	0.902	3.76	1.49	5.82	8.05	6.87	5.22	7.09	2.58	4.43	0.901	0.741	2.2	3.62	0.282	5.1	1.12	4.11
TAAATGAGGTTATAAGATCAGGGAACGTTGCAAA	1.94	2.28	0.212	1.55	0.646	2.85	2.1	2.73	2.19	2.51	2.84	2.73	1.59	1.61	0.912	1	0.251	1.62	0.307	1.33
CAGCCTAGGTCAGGCCCAGTATAGGAGGAACGTT	1.06	0.524	-0.444	0.0997	-0.815	1.45	0.633	0.673	-0.32	0.386	0.76	1.39	-0.686	-1.02	0.325	-0.0342	-0.609	0.588	-0.629	3.2
TCGAGTAGGTTAGTCGGGGCATCCAGCCAACATA	0.256	0.187	-0.411	0.296	-1.13	0.822	-0.0152	0.685	0.993	0.766	2.28	2.09	-0.561	0.0213	-0.139	0.0331	-0.0889	0.263	-0.138	0.628
ACTATTAGTTGACTTAGGGCAACCAATACGACGC	0.265	0.363	0.224	0.227	0.496	0.111	0.997	0.305	0.385	0.219	0.203	0.66	0.926	0.817	0.6	0.385	0.557	0.714	0.139	0.985
CTCGAAAGGTCGTGCTCAGGGGAGTATACCAAAC	4.81	3.33	0.243	3.32	0.229	4.69	2.3	3.33	0.905	2.16	0.876	1.67	0.228	0.455	1.54	2.79	0.224	3.43	-0.0621	3.88
ATATCTAGGTAAAGTTCAGTGAAAGATCGATAGA	1.18	1.84	1.43	1.36	0.639	3.42	5.08	5.21	2.95	4.9	6.18	5.91	1.87	1.59	1.46	1.95	1.41	1.52	1.3	2.74
CCTGCTAGGTCAATGGTCAGCTATAGCAGCTCGC	2.7	2.23	0.0531	1.44	0.0202	3.06	4.45	4.91	2.6	4.71	4.67	3.79	-0.186	-0.414	1.14	0.849	-0.745	1.57	-0.658	3.75
